Screening data deposited in PubChem by National Center for Advancing Translational Sciences (NCATS).
NTMT1 inh – inhibitors of human N-terminal methyltransferase NTMT1; Q9BV86; NTMT1 MTase-Glo SAH luminescence, purified enzyme; Potency, µM (series often up to 114 µM), inactives show top-dose activity change, negative = inhibition, hits mostly inhibitors; hit rate 2.5% among 59,000;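 also: potency is read from the fitted curve at half-maximal effect; plate controls were DMSO vehicle for no effect and no enzyme for full effect; nearly all actives have a fitted effect of over 65% in size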
GALK inh – inhibitors of human galactokinase (GALK) | P51570 | recombinant GALK, Kinase-Glo ATP luminescence, 1 h | Potency, µM (series often up to 57.5 µM), for the others: at the top dose activity, negative = inhibition, most hits filed as inhibitors | 44,000 tested, under 10 active | AID 1347072;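 also: plate controls were full GALK reaction for no effect and reaction lacking GALK for full effect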
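Luminescent ATP-depletion readout (Kinase-Glo Plus) after 1 h room-temperature incubation of human GALK (5 nM) with galactose 100 µM and ATP 35 µM, pH 8.0 HEPES/Mg2+ buffer; compounds tested in qHTS format.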
GALC G270D up – enhancers of human galactocerebrosidase G270D mutant activity in cells; 145M-Twi-hGALC-G270D cells (Twitcher mouse brain line with human GALC G270D), HMU-beta-Gal fluorescence, 48 h; AID 1159614; P54803; hit rate 0.1% among 45,000; Potency, µM (titrated, usually from 57.5 µM), most hits filed as activators; also: potency is read from the fitted curve at half-maximal effect; 0% is about no effect; nearly all actives have a fitted effect of over 65% in size
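Fluorogenic HMU-b-Gal hydrolysis (0.1 mM final, pH 5.2 citrate-phosphate with 1 mg/mL sodium taurocholate; carbonate stop buffer) measures mutant GALC activity after compound treatment of live 145M-Twi Twitcher brain cells stably carrying human GALC-G270D, with wild-type GALC line alongside; activation sought.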
B2AR arrestin ag – ADRB2 beta-arrestin recruitment; P07550; HTLA Tango cells, beta-arrestin recruitment, luciferase luminescence, 18 h; Potency, µM (doses to about 46.1 µM), most hits filed as activators; 44,000 tested, under 10 active; AID 1347077;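 also: potency is read from the fitted curve at half-maximal effect; 0% = DMSO and full agonism = EC100 isoproterenol or metaproterenol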
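Receptor–beta-arrestin recruitment read by tTA-responsive luciferase: compound titrations (up to 46 µM) incubated 18 h with Tango cells, then luminescent substrate 15 min at room temperature. Concentration-response fits classified by r2, efficacy and activity.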
GPR32 ag – agonists of human resolvin D1 receptor DRV1 (GPR32); AID 1346428; O75388; activation, % at 76.9 µM; CHO-K1 GPR32 beta-arrestin PathHunter luminescence, 90 min; zero percent set by DMSO-only wells; hit rate 2.5% among 48,000;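 active = activation of at least 60% and not above a set upper limit, about 1 call in 100 departs from these limits; inconclusive = activation of 40% to 60%, or above that upper limit; inactive = activation under 40%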; also: 0% is about no effect
Target sequence (O75388 whole entry, looked up): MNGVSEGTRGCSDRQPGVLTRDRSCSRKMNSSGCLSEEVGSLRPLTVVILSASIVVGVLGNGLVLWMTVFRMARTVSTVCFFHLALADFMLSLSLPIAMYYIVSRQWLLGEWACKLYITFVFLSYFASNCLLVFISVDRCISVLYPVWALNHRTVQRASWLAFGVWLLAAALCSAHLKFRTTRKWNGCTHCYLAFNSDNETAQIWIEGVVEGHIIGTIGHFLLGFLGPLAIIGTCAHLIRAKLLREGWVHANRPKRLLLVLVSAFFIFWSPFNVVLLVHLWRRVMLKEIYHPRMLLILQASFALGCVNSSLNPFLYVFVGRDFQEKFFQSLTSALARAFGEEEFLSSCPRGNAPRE
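Beta-arrestin recruitment read-out: luminescence from complemented beta-Gal in CHO-K1 GPR32 PathHunter cells, measured 1 h after detection reagent at ambient temperature following 90 min compound exposure at 37 °C; DMSO served as basal (EC0) control.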
* = called active by the depositor; ! = not active in a repeat; [ ] = another dose, or the depositor's remark. Compounds with a hit are over-represented: about 3.6% of the library has one in this group of screens. Unless noted, calls follow the shape of the dose curve; as a rule, active = well fitted curve in the direction sought with a large enough effect; inconclusive = small, poorly fitted or top-dose-only effect, or another doubt; inactive = no such curve, though single readings can be large; an effect the other way counts as inactive or inconclusive.

`CC(C)CC(=O)c1c(O)cc2c(c1O)C(CC(C)C)C1=C(O2)C(C)(C)C(=O)C(C)(C)C1=O` (stereo not given) gave NTMT1 inh -16%[29.8 µM].
Cc1cc(-n2c(=O)ccc3cnc4[nH]ccc4c32)ccc1F was read as NTMT1 inh -6%.
Screening CC1=C(C(N)=O)C(c2cccc(O)c2)n2ncnc2N1 (stereo not given) returned NTMT1 inh 5%, GALK inh -1%, GALC G270D up inactive, B2AR arrestin ag inactive and GPR32 ag 61*.
Screening Cc1sc(NC(=O)Cc2ccc3c(c2)OCO3)nc1-c1ccc2c(c1)CCN2C(=O)c1ccccc1C(F)(F)F returned NTMT1 inh 11%[57.5 µM].
`COc1cccc(CNc2ccc(S(=O)(=O)Nc3ccc(C4CCNCC4)cc3)cc2)c1O` gave NTMT1 inh 40µM*.
Screening O=C1Cc2cc(S(=O)(=O)N3CCN(c4ccc(CO)cc4)CC3)ccc2N1 returned NTMT1 inh 50µM*.
Screening Cc1ccc(-n2c(=O)ccc(=O)n2CC(=O)N(C)C(C)c2ccco2)cc1 (stereo not given) returned NTMT1 inh 17%.
`COc1cccc(-c2nnc(SCC(=O)N(C)C3CCCCC3)o2)c1` gave NTMT1 inh -1%, GALK inh 6%, GALC G270D up inactive, B2AR arrestin ag inactive and GPR32 ag 72*.
Cc1ccc(S(=O)(=O)c2nnn3c2nc(NCc2ccc(F)cc2)c2sccc23)cc1 was read as NTMT1 inh 89µM*, GALK inh -4%, GALC G270D up inactive, B2AR arrestin ag inactive and GPR32 ag -15.
For Cc1ccn(-c2cc(Cl)ccc2[C@@H](Oc2cc(-c3ccc(C[C@H](N)C(=O)O)cc3)nc(N)n2)C(F)(F)F)n1 the results were NTMT1 inh 5%[57.5 µM].
CCOc1ccc(/C=C(\C#N)C(=O)Nc2sc3c(c2C(=O)OC)C(C(=O)OC)CC3)cc1OC (stereo not given) was read as NTMT1 inh 10µM*, GALK inh -2%, GALC G270D up inactive, B2AR arrestin ag inactive and GPR32 ag -5.
O=C(Nc1ccc2oc(-c3cccnc3)nc2c1)c1ccc(-c2ccc(OC(F)(F)F)cc2)o1 was read as NTMT1 inh 50µM*, GALK inh 1%, GALC G270D up inactive, B2AR arrestin ag inactive and GPR32 ag 30.
Cc1ccc(CNS(=O)(=O)c2cc3c(cc2Cl)NC(=O)CO3)o1 was read as NTMT1 inh 89µM*, GALK inh inconclusive, GALC G270D up inactive, B2AR arrestin ag inactive and GPR32 ag -8.
Screening C[C@@H]1O[C@@H](O[C@@H]2[C@@H](O)[C@H](O[C@H]3[C@H](O[C@H]4CC[C@@]5(C)C(CC[C@]6(C)C5CC=C5[C@@H]7CC(C)(C)CC[C@]7(C(=O)O[C@@H]7O[C@H](CO)[C@@H](O)[C@H](O)[C@H]7O[C@@H]7O[C@@H](C)[C@H](O[C@@H]8O[C@@H](C)[C@H](O)[C@@H](O)[C@H]8O)[C@@H](O)[C@H]7O)CC[C@]56C)[C@@]4(C)CO)O[C@H](C(=O)O)[C@@H](O)[C@@H]3O)O[C@H](CO)[C@H]2O)[C@H](O)[C@H](O)[C@H]1O (stereo not given in full) returned NTMT1 inh 6%[6.45 µM].
`CCOc1ccc(NC(=O)CSc2cn(CCNC(=O)c3ccccc3F)c3ccccc23)cc1` gave NTMT1 inh -14%, GALK inh 9%, GALC G270D up inactive, B2AR arrestin ag inactive and GPR32 ag 14.
O=C(Nc1ccc(N2CCC(N3CCCCC3)CC2)c(C(=O)O)c1)c1ccccc1 was read as NTMT1 inh 50µM*, GALK inh 3%, GALC G270D up inactive, B2AR arrestin ag inactive and GPR32 ag 26.
Screening Cc1nnc(NC(=O)c2ccccc2)s1 returned NTMT1 inh -2%, GALK inh 1%, GALC G270D up inactive, B2AR arrestin ag inactive and GPR32 ag -3.
CC(C)c1ccc(Cn2ccc3c4c(N)nc(NC5CC5)nc4ccc32)cc1 was read as NTMT1 inh 25µM*!.
O=C(O)C[C@H](O)C[C@H](O)/C=C/c1c(C2CC2)nc2ccccc2c1-c1ccc(F)cc1 was read as NTMT1 inh 40µM*!.
